Experimental data taken from PubChem BioAssay (NCI).
Compounds without any hit were thinned out: in the full panel of roughly 83,000, 20% have a hit.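 Activity criterion: percent growth below 10, measured after cells in 96-well plates were exposed to a single compound concentration for 48 hours.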

Key:
Test in all cases: NCI-60 one-dose screen, 48 h (100 = growth as untreated, 0 = no growth, -100 = all killed)
SK-MEL-2 melanoma = settings: 10 µM
SN12C renal = settings: 10 µM
UO-31 renal = settings: 10 µM
TK-10 renal = settings: 10 µM unless noted
ACHN renal = settings: 10 µM
CAKI-1 renal = settings: 10 µM
A498 renal = settings: 10 µM
CCRF-CEM leukemia = settings: 10 µM
MOLT-4 leukemia = settings: 10 µM
SR leukemia = settings: 10 µM
OVCAR-8 ovarian = settings: 10 µM
OVCAR-5 ovarian = settings: 10 µM
OVCAR-4 ovarian = settings: 10 µM
SK-OV-3 ovarian = settings: 10 µM
IGROV1 ovarian = settings: 10 µM
OVCAR-3 ovarian = settings: 10 µM
HS 578T breast = settings: 10 µM
NCI/ADR-RES ovarian = settings: 10 µM
EKVX NSCLC = settings: 10 µM
RPMI-8226 leukemia = settings: 10 µM

Measured: growth

NCCCN
inactive: SK-MEL-2 melanoma 122% | SN12C renal 101% | UO-31 renal 92.6% | TK-10 renal 107% | ACHN renal 103% | CAKI-1 renal 98.3% | A498 renal 114% | CCRF-CEM leukemia 101% | MOLT-4 leukemia 112% | SR leukemia 101% | OVCAR-8 ovarian 104% | OVCAR-5 ovarian 107% | OVCAR-4 ovarian 90% | SK-OV-3 ovarian 105% | IGROV1 ovarian 113% | OVCAR-3 ovarian 111% | HS 578T breast 104% | NCI/ADR-RES ovarian 112%

O=S(=O)(Cc1ccccc1)c1ccccc1
inactive: SK-MEL-2 melanoma 114% | SN12C renal 104% | UO-31 renal 102% | TK-10 renal 102% | ACHN renal 111% | CAKI-1 renal 107% | A498 renal 101% | CCRF-CEM leukemia 105% | MOLT-4 leukemia 108% | SR leukemia 99.9% | OVCAR-8 ovarian 102% | OVCAR-5 ovarian 106% | OVCAR-4 ovarian 98.1% | SK-OV-3 ovarian 113% | IGROV1 ovarian 114% | OVCAR-3 ovarian 107% | HS 578T breast 133% | NCI/ADR-RES ovarian 117%

COc1ccc2c(c1)CCc1c-2n[nH]c1-c1[nH]nc2c1CCc1cc(OC)ccc1-2
inactive: SK-MEL-2 melanoma 61.7% | EKVX NSCLC 59.8% | SN12C renal 91.6% | TK-10 renal 109% | A498 renal 109% | CCRF-CEM leukemia 41.8% | MOLT-4 leukemia 50.4% | RPMI-8226 leukemia 61.2% | OVCAR-8 ovarian 84.7% | OVCAR-5 ovarian 89.6% | OVCAR-4 ovarian 77.3% | SK-OV-3 ovarian 77% | IGROV1 ovarian 62.4% | OVCAR-3 ovarian 41.3% | HS 578T breast 48.7% | NCI/ADR-RES ovarian 33.9%

Cc1cc2nc(CC(=O)c3cccc([N+](=O)[O-])c3)c(=O)[nH]c2cc1C
inactive: SK-MEL-2 melanoma 95.4% | EKVX NSCLC 59.9% | SN12C renal 86.5% | TK-10 renal 115% | ACHN renal 87.3% | A498 renal 127% | CCRF-CEM leukemia 76.3% | MOLT-4 leukemia 83.4% | RPMI-8226 leukemia 88.4% | OVCAR-8 ovarian 92.7% | OVCAR-5 ovarian 92.1% | OVCAR-4 ovarian 89.4% | SK-OV-3 ovarian 108% | IGROV1 ovarian 91.4% | OVCAR-3 ovarian 102% | HS 578T breast 72.6% | NCI/ADR-RES ovarian 83.9%

Cc1cc(NC(=O)CSCC(=O)O)no1
inactive: SK-MEL-2 melanoma 122% | EKVX NSCLC 93.8% | SN12C renal 101% | TK-10 renal 86.6% | CAKI-1 renal 90% | A498 renal 120% | CCRF-CEM leukemia 107% | MOLT-4 leukemia 103% | RPMI-8226 leukemia 120% | OVCAR-8 ovarian 99.3% | OVCAR-5 ovarian 99.6% | OVCAR-4 ovarian 107% | SK-OV-3 ovarian 99.3% | IGROV1 ovarian 114% | OVCAR-3 ovarian 123% | HS 578T breast 78% | NCI/ADR-RES ovarian 107%

CCOC(=O)c1ccc(NC(=S)P(=O)(c2ccccc2)c2ccccc2)cc1
inactive: SK-MEL-2 melanoma 119% | SN12C renal 103% | UO-31 renal 92.9% | TK-10 renal 123% | ACHN renal 102% | CAKI-1 renal 86.3% | A498 renal 86.3% | CCRF-CEM leukemia 69.8% | MOLT-4 leukemia 52.6% | SR leukemia 69.3% | RPMI-8226 leukemia 64.4% | OVCAR-8 ovarian 107% | OVCAR-5 ovarian 105% | OVCAR-4 ovarian 99.6% | SK-OV-3 ovarian 107% | IGROV1 ovarian 110% | OVCAR-3 ovarian 92.2% | HS 578T breast 96.4% | NCI/ADR-RES ovarian 101%

CC(C)CCCC(=O)O
inactive: SK-MEL-2 melanoma 102% | SN12C renal 106% | UO-31 renal 95.4% | TK-10 renal 105% | ACHN renal 104% | CAKI-1 renal 105% | A498 renal 86.8% | CCRF-CEM leukemia 101% | MOLT-4 leukemia 119% | SR leukemia 89.4% | RPMI-8226 leukemia 105% | OVCAR-8 ovarian 114% | OVCAR-5 ovarian 100% | OVCAR-4 ovarian 96.8% | IGROV1 ovarian 104% | OVCAR-3 ovarian 114% | HS 578T breast 103% | NCI/ADR-RES ovarian 109%
